Test in all cases: PBM; 200 nM protein, PBS
What all share (conditions): dsDNA, one strand shown

Assay [1] concerns the target CRX (Homo sapiens, UniProt O43186 26-111).
For assay [2], the target named is CRX (Homo sapiens, UniProt O43186 26-111, E42D).
A further assay has as its target PITX2 (Homo sapiens, UniProt Q99697 72-157).
The target of assay [3] is CRX (Homo sapiens, UniProt O43186 26-111, R41L).
The target of assay [4] is ALX1 (Homo sapiens, UniProt Q15699 118-204, L144V).
Assay [5] has as its target ALX1 (Homo sapiens, UniProt Q15699 118-204, L144R).
Assay [6] addresses ALX1 (Homo sapiens, UniProt Q15699 118-204).
Assay [7] concerns the target ALX3 (Homo sapiens, UniProt O95076 139-225, N203Q).
Assay [8] addresses ALX3 (Homo sapiens, UniProt O95076 139-225).
Assay [9] addresses ALX3 (Homo sapiens, UniProt O95076 139-225, L168Q).
Assay [10] addresses ALX3 (Homo sapiens, UniProt O95076 139-225, L168V).
Assay [11] concerns the target ALX3 (Homo sapiens, UniProt O95076 139-225, N203S).
Assay [12] concerns the target HOXD13 (Homo sapiens, UniProt P35453 263-343, T313R).
For assay [13], the target named is HOXD13 (Homo sapiens, UniProt P35453 263-343).
Chain of HOXD13 (Homo sapiens, UniProt P35453 263-343) (P35453 263-343): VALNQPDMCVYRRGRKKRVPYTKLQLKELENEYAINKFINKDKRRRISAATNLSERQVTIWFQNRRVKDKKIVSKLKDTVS
In assay [14] the target is HOXD13 (Homo sapiens, UniProt P35453 263-343, T313A).
Chain of HOXD13 (Homo sapiens, UniProt P35453 263-343, T313A) (P35453 263-343 T313A): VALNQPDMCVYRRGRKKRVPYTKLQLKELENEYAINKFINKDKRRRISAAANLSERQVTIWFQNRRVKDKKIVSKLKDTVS
The target of assay [15] is PROP1 (Homo sapiens, UniProt O75360 56-141).
Chain of PROP1 (Homo sapiens, UniProt O75360 56-141) (O75360 56-141): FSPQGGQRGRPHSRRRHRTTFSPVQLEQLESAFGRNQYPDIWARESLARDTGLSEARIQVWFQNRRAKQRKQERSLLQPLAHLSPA
Assay [16] addresses PROP1 (Homo sapiens, UniProt O75360 56-141, F88S).

Chain of CRX (Homo sapiens, UniProt O43186 26-111) (O43186 26-111): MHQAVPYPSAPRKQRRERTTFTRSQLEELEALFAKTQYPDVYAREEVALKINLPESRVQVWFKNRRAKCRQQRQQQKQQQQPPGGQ
Chain of CRX (Homo sapiens, UniProt O43186 26-111, R41L) (O43186 26-111 R41L): as the sequence (O43186 26-111) above, with R16L counted along it
Chain of CRX (Homo sapiens, UniProt O43186 26-111, E42D) (O43186 26-111 E42D): as the sequence (O43186 26-111) above, with E17D counted along it
Chain of ALX1 (Homo sapiens, UniProt Q15699 118-204, L144R) (Q15699 118-204 L144R): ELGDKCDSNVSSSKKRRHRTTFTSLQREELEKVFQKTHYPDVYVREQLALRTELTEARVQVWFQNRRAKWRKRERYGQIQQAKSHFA
Chain of ALX3 (Homo sapiens, UniProt O95076 139-225) (O95076 139-225): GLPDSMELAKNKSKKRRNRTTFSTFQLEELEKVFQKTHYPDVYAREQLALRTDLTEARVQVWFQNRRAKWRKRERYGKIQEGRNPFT
Chain of ALX3 (Homo sapiens, UniProt O95076 139-225, N203S) (O95076 139-225 N203S): as the sequence (O95076 139-225) above, with N65S counted along it
Chain of ALX1 (Homo sapiens, UniProt Q15699 118-204, L144V) (Q15699 118-204 L144V): as the sequence (Q15699 118-204 L144R) above, with R27V counted along it
Chain of ALX3 (Homo sapiens, UniProt O95076 139-225, L168Q) (O95076 139-225 L168Q): as the sequence (O95076 139-225) above, with L30Q counted along it
Chain of ALX1 (Homo sapiens, UniProt Q15699 118-204) (Q15699 118-204): as the sequence (Q15699 118-204 L144R) above, with R27L counted along it
Chain of ALX3 (Homo sapiens, UniProt O95076 139-225, N203Q) (O95076 139-225 N203Q): as the sequence (O95076 139-225) above, with N65Q counted along it
Chain of ALX3 (Homo sapiens, UniProt O95076 139-225, L168V) (O95076 139-225 L168V): as the sequence (O95076 139-225) above, with L30V counted along it
Chain of HOXD13 (Homo sapiens, UniProt P35453 263-343, T313R) (P35453 263-343 T313R): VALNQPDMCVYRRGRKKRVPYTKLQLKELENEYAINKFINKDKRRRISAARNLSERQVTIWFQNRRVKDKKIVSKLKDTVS
Chain of PROP1 (Homo sapiens, UniProt O75360 56-141, F88S) (O75360 56-141 F88S): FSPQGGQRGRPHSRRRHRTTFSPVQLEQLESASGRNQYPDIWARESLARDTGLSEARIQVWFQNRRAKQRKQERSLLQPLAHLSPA

Regarding ATGGATTA, the binding signal with CRX [1] is 13.2 upbm affinity estimate (log intensity, higher = more binding, comparable within an allelic series); with CRX [2], 13.2 upbm affinity estimate (log intensity, higher = more binding, comparable within an allelic series); in the assay with PITX2, 13.2 upbm affinity estimate (log intensity, higher = more binding, comparable within an allelic series); with CRX [3] it was 13 upbm affinity estimate (log intensity, higher = more binding, comparable within an allelic series).

As to AGGATTAA, the binding signal is 13.6 upbm affinity estimate (log intensity, higher = more binding, comparable within an allelic series) with CRX [1]; 13.7 upbm affinity estimate (log intensity, higher = more binding, comparable within an allelic series) in the assay with CRX [2]; 13.3 upbm affinity estimate (log intensity, higher = more binding, comparable within an allelic series) with PITX2; 13.5 upbm affinity estimate (log intensity, higher = more binding, comparable within an allelic series) with CRX [3].

Regarding AAATCTGC, the binding signal with CRX [1] is 10.8 upbm affinity estimate (log intensity, higher = more binding, comparable within an allelic series); with CRX [2], 10.6 upbm affinity estimate (log intensity, higher = more binding, comparable within an allelic series); with ALX1 [4], 8.09 upbm affinity estimate (log intensity, higher = more binding, comparable within an allelic series); with ALX1 [5], 8 upbm affinity estimate (log intensity, higher = more binding, comparable within an allelic series); in the assay with CRX [3], 10.6 upbm affinity estimate (log intensity, higher = more binding, comparable within an allelic series); in the assay with ALX1 [6], 8.23 upbm affinity estimate (log intensity, higher = more binding, comparable within an allelic series).

As for GGATTAGA, the binding signal with CRX [1] is 13.3 upbm affinity estimate (log intensity, higher = more binding, comparable within an allelic series); with CRX [2] it was 13.2 upbm affinity estimate (log intensity, higher = more binding, comparable within an allelic series); with PITX2 it was 13.1 upbm affinity estimate (log intensity, higher = more binding, comparable within an allelic series); with CRX [3], 13.1 upbm affinity estimate (log intensity, higher = more binding, comparable within an allelic series).

On to CGACTCGC, for which the binding signal was 8.13 upbm affinity estimate (log intensity, higher = more binding, comparable within an allelic series) with CRX [1]; 8.24 upbm affinity estimate (log intensity, higher = more binding, comparable within an allelic series) in the assay with CRX [2]; 7.77 upbm affinity estimate (log intensity, higher = more binding, comparable within an allelic series) with ALX3 [7]; 7.61 upbm affinity estimate (log intensity, higher = more binding, comparable within an allelic series) with ALX3 [8]; 7.85 upbm affinity estimate (log intensity, higher = more binding, comparable within an allelic series) in the assay with ALX3 [9]; 7.71 upbm affinity estimate (log intensity, higher = more binding, comparable within an allelic series) with ALX3 [10]. Moreover, the binding signal in the assay with CRX [3] was 8.21 upbm affinity estimate (log intensity, higher = more binding, comparable within an allelic series); with ALX3 [11], 7.81 upbm affinity estimate (log intensity, higher = more binding, comparable within an allelic series).

In the case of CTCCGCGC, the binding signal with CRX [1] is 8.47 upbm affinity estimate (log intensity, higher = more binding, comparable within an allelic series); in the assay with CRX [2], 8.47 upbm affinity estimate (log intensity, higher = more binding, comparable within an allelic series); with ALX3 [7] it was 7.75 upbm affinity estimate (log intensity, higher = more binding, comparable within an allelic series); with ALX3 [8] it was 7.82 upbm affinity estimate (log intensity, higher = more binding, comparable within an allelic series); in the assay with ALX3 [9] it was 7.71 upbm affinity estimate (log intensity, higher = more binding, comparable within an allelic series); with ALX3 [10], 7.69 upbm affinity estimate (log intensity, higher = more binding, comparable within an allelic series). In addition, the binding signal in the assay with CRX [3] is 8.43 upbm affinity estimate (log intensity, higher = more binding, comparable within an allelic series); in the assay with ALX3 [11], 7.76 upbm affinity estimate (log intensity, higher = more binding, comparable within an allelic series).

As to AGATTAAT, the binding signal was 12.9 upbm affinity estimate (log intensity, higher = more binding, comparable within an allelic series) with CRX [1]; 12.9 upbm affinity estimate (log intensity, higher = more binding, comparable within an allelic series) with CRX [2]; 12.6 upbm affinity estimate (log intensity, higher = more binding, comparable within an allelic series) in the assay with PITX2; 12.5 upbm affinity estimate (log intensity, higher = more binding, comparable within an allelic series) with CRX [3].

CACGCTCC: the binding signal with CRX [1] was 8.3 upbm affinity estimate (log intensity, higher = more binding, comparable within an allelic series); in the assay with CRX [2] it was 8.47 upbm affinity estimate (log intensity, higher = more binding, comparable within an allelic series); with HOXD13 [12] it was 9.56 upbm affinity estimate (log intensity, higher = more binding, comparable within an allelic series); with HOXD13 [13], 9.55 upbm affinity estimate (log intensity, higher = more binding, comparable within an allelic series); with HOXD13 [14] it was 9.79 upbm affinity estimate (log intensity, higher = more binding, comparable within an allelic series); in the assay with CRX [3], 8.41 upbm affinity estimate (log intensity, higher = more binding, comparable within an allelic series).

On to TGGATTAA, for which the binding signal with CRX [1] was 13.4 upbm affinity estimate (log intensity, higher = more binding, comparable within an allelic series); with CRX [2] it was 13.5 upbm affinity estimate (log intensity, higher = more binding, comparable within an allelic series); in the assay with PITX2 it was 13.3 upbm affinity estimate (log intensity, higher = more binding, comparable within an allelic series); with CRX [3], 13.2 upbm affinity estimate (log intensity, higher = more binding, comparable within an allelic series).

Consider CTAATCTC, for which the binding signal with CRX [1] is 13 upbm affinity estimate (log intensity, higher = more binding, comparable within an allelic series); with CRX [2] it was 13 upbm affinity estimate (log intensity, higher = more binding, comparable within an allelic series); in the assay with PITX2, 12.6 upbm affinity estimate (log intensity, higher = more binding, comparable within an allelic series); in the assay with PROP1 [15], 8.84 upbm affinity estimate (log intensity, higher = more binding, comparable within an allelic series); in the assay with PROP1 [16] it was 7.25 upbm affinity estimate (log intensity, higher = more binding, comparable within an allelic series); with CRX [3] it was 12.7 upbm affinity estimate (log intensity, higher = more binding, comparable within an allelic series).

GGATTAAA: the binding signal in the assay with CRX [1] is 13.5 upbm affinity estimate (log intensity, higher = more binding, comparable within an allelic series); with CRX [2] it was 13.6 upbm affinity estimate (log intensity, higher = more binding, comparable within an allelic series); in the assay with PITX2, 13.3 upbm affinity estimate (log intensity, higher = more binding, comparable within an allelic series); with CRX [3], 13.4 upbm affinity estimate (log intensity, higher = more binding, comparable within an allelic series).

As to CGGACACG, the binding signal is 8.06 upbm affinity estimate (log intensity, higher = more binding, comparable within an allelic series) with CRX [1]; 8.04 upbm affinity estimate (log intensity, higher = more binding, comparable within an allelic series) in the assay with CRX [2]; 6.53 upbm affinity estimate (log intensity, higher = more binding, comparable within an allelic series) with ALX1 [4]; 6.6 upbm affinity estimate (log intensity, higher = more binding, comparable within an allelic series) with ALX1 [5]; 8.13 upbm affinity estimate (log intensity, higher = more binding, comparable within an allelic series) with CRX [3]; 6.41 upbm affinity estimate (log intensity, higher = more binding, comparable within an allelic series) in the assay with ALX1 [6].

For CGGGATTA, the binding signal with CRX [1] was 13.4 upbm affinity estimate (log intensity, higher = more binding, comparable within an allelic series); with CRX [2], 13.4 upbm affinity estimate (log intensity, higher = more binding, comparable within an allelic series); in the assay with PITX2, 13.3 upbm affinity estimate (log intensity, higher = more binding, comparable within an allelic series); with CRX [3] it was 13.3 upbm affinity estimate (log intensity, higher = more binding, comparable within an allelic series).

In the case of GAGATTAA, the binding signal with CRX [1] was 13.1 upbm affinity estimate (log intensity, higher = more binding, comparable within an allelic series); in the assay with CRX [2], 13.1 upbm affinity estimate (log intensity, higher = more binding, comparable within an allelic series); in the assay with PITX2 it was 12.8 upbm affinity estimate (log intensity, higher = more binding, comparable within an allelic series); in the assay with CRX [3], 12.8 upbm affinity estimate (log intensity, higher = more binding, comparable within an allelic series).
